Most compounds without a hit are left out; they make up all but 10% or so of the library.
HPGD block = qHTS Assay for Inhibitors of HPGD (15-Hydroxyprostaglandin Dehydrogenase) | 15-hydroxyprostaglandin dehydrogenase [NAD(+)] (Homo sapiens), P15428 | purified HPGD, NADH fluorescence kinetic, PGE2 substrate | Potency, µM, most hits filed as inhibitors | actives 4.3% (n = 150,000) | AID 894, 2007
Target sequence (P15428 whole entry, looked up): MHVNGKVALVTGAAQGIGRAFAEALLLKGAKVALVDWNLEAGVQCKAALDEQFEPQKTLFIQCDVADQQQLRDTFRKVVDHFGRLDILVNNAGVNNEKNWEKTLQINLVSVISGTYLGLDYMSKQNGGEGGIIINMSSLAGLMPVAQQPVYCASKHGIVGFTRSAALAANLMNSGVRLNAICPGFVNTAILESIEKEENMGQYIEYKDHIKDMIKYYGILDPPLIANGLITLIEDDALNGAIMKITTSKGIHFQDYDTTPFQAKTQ
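20 nM HPGD preincubated 15 min at room temperature with compound in 50 mM Tris-HCl pH 8, 0.01% Tween 20. Started with 1 mM NAD+ and 30 uM prostaglandin E2; NADH fluorescence (360/450 nm) read 5 times over 30-s intervals, last minus first.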
PNC assembly inh = High Content Assay for Compounds that inhibit the Assembly of the Perinucleolar Compartment. AID 2417, 2010. PC3M PTB-GFP, PNC prevalence imaging, 16 h; stronger effect = lower value. actives 3.1% (n = 140,000). activity change (PNC), negative = inhibition, % at 10 µM;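 active = readout at or below -70, meaning at least 70% loss of cells showing the perinucleolar compartment, a nuclear body marking cancer cells; inconclusive = readout between -30 and a set limit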
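PC3M cells stably expressing PTB-GFP, 750–1000 cells/well, treated 16 h at 37 °C with compound (23 nl of library stock), in duplicate. After paraformaldehyde fixation and Hoechst stain, imaged at 20x; PNC prevalence scored by image analysis.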
ALOX12 inhib = qHTS Assay for Inhibitors of 12-hLO (12-human lipoxygenase). actives 0.12% (n = 150,000). purified 12-hLO, xylenol orange hydroperoxide absorbance. Polyunsaturated fatty acid lipoxygenase ALOX12 (Homo sapiens), P18054. Potency, µM (top dose mostly 57.1 µM), most hits filed as inhibitors. AID 1452, 2008; active = well fitted inhibition curve with a large enough effect; inconclusive = small, poorly fitted or top-dose-only effect; note: nearly all actives have a fitted effect of over 55% in size
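Hydroperoxide output read as Fe(III)-xylenol orange absorbance, 573-to-405 nm ratio, after 30 min reaction with 40 uM arachidonic acid. Enzyme: 150 nM purified human 12hLO, 15 min compound preincubation; 25 mM Hepes pH 7.0, room temperature.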
LMNA splice mod = qHTS Assay for Modulators of Lamin A Splicing. HeLa LMNA splicing GFP/RFP minigene ratio, 48 h. Potency, µM (titrated, usually from 46.1 µM), most hits filed as inhibitors. actives 0.01% (n = 200,000). AID 1487, 2009; active = well fitted inhibition curve with a large enough effect in the signal ratio, with a control signal flat, not every such curve was filed as active; inconclusive = small, poorly fitted or top-dose-only effect, or effect the other way, or a change in a side signal; the % refers to the signal ratio
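Read-out is the ratio of GFP to DsRed2 object intensity, acquired by 488 nm laser-scanning cytometry on HeLa lamin A-EGFP minigene reporter cells. Compound incubation 48 hrs at 37 °C in Opti-MEM with 2% FBS; DMSO 0.5% final.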
ALDH1A1 inh = qHTS Assay for Inhibitors of Aldehyde Dehydrogenase 1 (ALDH1A1) | Aldehyde dehydrogenase 1A1 (Homo sapiens), P00352 | Purified ALDH1A1, NADH fluorescence, propionaldehyde substrate | Potency, µM (top dose mostly 75.3 µM), hits mostly inhibitors | actives 7.3% (n = 220,000) | AID 1030, 2008
A number is an active result; . = inactive; ? = inconclusive; / = no result given; ! = not confirmed by another sample; [ ] = dose if it differs, or a comment. Unless noted, calls come from the whole dose curve; as a rule, active = well fitted inhibition curve with a large enough effect (not every such curve was filed as active); inconclusive = small, poorly fitted or top-dose-only effect, or another doubt; inactive = no such curve, though single readings can be large or run the other way.

SMILES	HPGD block	PNC assembly inh	ALOX12 inhib	LMNA splice mod	ALDH1A1 inh
O=C1NC(=O)N(Cc2ccco2)C(=O)/C1=C\c1cccn1CCOc1ccc(Cl)cc1	.	.	.	?	.
COc1ccc(C(C)=O)cc1CC(C(=O)c1ccccc1)N(C)C (stereo unspecified)	.	-94	.	.	.
CCOP(=S)(OCC)Oc1cc(C)oc(=O)c1Cl	/	/	/	/	1µM
CCc1ccc2nc(N3CCC(C(=O)N4CCC5(CC4)OCCO5)CC3)sc2c1	/	/	/	/	.
c1ccc([Se]c2c(-c3ccccc3)[se]c3ccccc23)cc1	.	/	.[0.00818 µM]	/	.
CC(=O)C1=NOC(CNc2ncc(C(F)(F)F)cc2Cl)C1 (stereo unspecified)	/	/	/	?	.
O=C1NC(=O)N(CCc2ccc(F)cc2)C(=O)/C1=C/c1cccs1	/	/	/	/	1.4µM
CN1C(=O)C(=Cc2ccccc2OCc2ccccc2Cl)C(=O)N(C)C1=O	16µM	?	.	?	2.8µM
O=C(Oc1ccccc1)N1CCC[C@@]2(CCN(Cc3cc(C(F)(F)F)cc(C(F)(F)F)c3)C2)C1	.	/	.	/	.
Cc1oc2ccc(OC(=O)N3CCOCC3)cc2c1C(=O)OC(C)C	.	.	.	.	4µM
COCCN1C(=O)NC(=O)/C(=C\c2ccc(F)cc2)C1=O	/	/	/	.	.
COc1ccc(NC(=O)c2c(C)nn(Cc3ccccc3Cl)c2Cl)cc1Cl	.	?	.	.	.
Cc1cc(C)cc(-n2c(C)cc(/C=C3\C(=O)NC(=O)N(C)C3=O)c2C)c1	.	.	.	.	.
CC(C)CCCC(C)C1CCC2C3CC(O)[C@@]4(O)CC(O)CC[C@@]4(C)C3CC[C@@]12C (stereo partly specified)	.	/	.	?	.
Cc1ccc(N=C=O)cc1N=C=O	.	/	.	/	.
CNCCc1cnc[nH]1	.	/	.	/	.
CCN1CCN(C(=O)COc2ccc(S(=O)(=O)N(C)Cc3ccccc3)cc2)CC1	.	.	.	.	?
CN1C(=O)C(=Cc2ccccc2OCc2ccc(C(=O)O)cc2)C(=O)N(C)C1=O	/	/	/	/	.
C=CCn1c(O)c(N=Nc2c(C)n(C)n(-c3ccccc3)c2=O)c(=O)[nH]c1=S	.	.	.	?	?
COc1cc(/C=C/[N+](=O)[O-])ccc1O	.	-84	.	?	?
Clc1ccc(C2=CCC[C@H]3CC[C@@H]2N3)cn1	.	/	.	/	10µM
C=CCN1CC[C@]23c4c5ccc(O)c4O[C@@H]2C(=O)CC[C@@]3(O)[C@H]1C5	/	/	.	/	/
CC(=O)c1cccc(NC2=NCC(C)S2)c1 (stereo unspecified)	14µM	?	.	.	.
CN1Cc2ccccc2[C@@H]2c3cccc4[nH]cc(c34)C[C@H]21	.	/	.	/	16µM!
CCC(C)N1CCN(C(=O)Cc2ccccc2)CC1 (stereo unspecified)	.	.	.	.	.
SMILES	HPGD block	PNC assembly inh	ALOX12 inhib	LMNA splice mod	ALDH1A1 inh
Cc1ccnc(-n2c(C)cc(C=C3C(=O)N(C)C(=S)N(C)C3=O)c2C)c1	32µM	?	.	.	?
COc1ccc(C(C)=O)cc1CC(C(=O)c1ccc(C)cc1)N(C)C (stereo unspecified)	.	.	.	.	.
COc1cccc(CCNCc2c(F)cccc2F)c1	/	/	/	.	10µM
O=C1NC(=O)N(CCc2ccc(F)cc2)C(=O)/C1=C/c1ccco1	/	/	/	/	2.5µM
C=C(C)CSc1nnc([C@@H](N)Cc2c[nH]c3ccccc23)o1	?	.	.	.	16µM
CC[C@H](C)[C@H](NC(=O)[C@H](CCCN=C(N)N)NC(=O)[C@H](CCCN=C(N)N)NC(=O)[C@H](CC(C)C)NC(=O)[C@H](Cc1ccccc1)NC(=O)CNC(=O)CNC(=O)[C@@H](N)Cc1ccc(O)cc1)C(=O)O	/	/	/	/	.
N[C@H](Cc1c[nH]c2ccccc12)P(=O)(O)O	.	/	.[11.4 µM]	/	.[13.5 µM]
CCCCC(CC)COC(=O)c1ccccc1C(=O)OCC(CC)CCCC (stereo unspecified)	.	/	.	/	22µM
C/C=C1\C[N@@+]2(C)CC[C@@]34C(=C(C=O)[C@H]1C[C@H]32)Nc1ccccc14	16µM	/	.	?	?
O=C1NC(=O)C(=Cc2ccccc2OCCOc2ccc([N+](=O)[O-])cc2)C(=O)N1	/	/	/	.	14µM
CC1CCN(CC(=O)c2ccc3c(c2)OCCO3)CC1	/	/	/	?	7.9µM
NC(=O)c1ncn([C@@H]2O[C@H](CO)[C@@H](O)[C@H]2O)n1	.	.	.	?	25µM!
COc1cccc(-n2c(CN3CCN(C)CC3)nc3ccc([N+](=O)[O-])cc3c2=O)c1	28µM	.	.	.	.
COC(C)C(O)(C(=O)OC1=CCN2CC[C@H](O)[C@H]12)C(C)C (stereo partly specified)	.	/	.	/	.
Cl.Cl.Cl.Cl.Cl.Cl.N.N.N.N.NNNNN.NNNNN.O.O.[Ru].[Ru].[Ru]	.	/	?	/	.
CCN(CC)C(=O)N[C@@H]1C[C@H]2c3cccc4[nH]cc(c34)C[C@@H]2N(C)C1	.	/	.	?	.
COC(=O)CCC(=O)Nc1sc(Cc2ccccc2)c(C)c1C(N)=O	/	/	/	.	2µM
Cc1c(C(=O)c2cccc3ccccc23)c2cccc3c2n1[C@H](CN1CCOCC1)CO3	.	/	.	?	11µM!
O=C1CC2(CCCC2)CC(=O)N1CCCCN1CCN(c2ncccn2)CC1	.	.	.	.	3.5µM
COC(=O)[C@@H]1C[C@H]2CC[C@H](O)C[C@H]2N1CC1CC1	.	/	.	/	.
O=C1NC(=O)N(CCC2=CCCCC2)C(=O)/C1=C\c1cccs1	0.32µM	-86	.	.	1.3µM
C[C@H](CN(C)C)C(C#N)(c1ccccc1)c1ccccc1	.	/	.[11.4 µM]	/	.[13.5 µM]
NC(=O)CN1C[C@@H](O)CC1=O	/	/	.	/	/
COc1cccc(OC)c1C1=NCC(=O)Nc2c1oc1ccc(Br)cc21	.	-119	.	?	.
COc1cccc(N2C(=O)NC(=O)C3(Cc4cc(C)ccc4N(C)C3)C2=O)c1 (stereo unspecified)	.	?	.	.	20µM
C[N+]12CCC(CC1)[C@@H](OC(=O)C(O)(c1ccccc1)c1ccccc1)C2	.	/	.	?	.
NC(=S)c1cn(C2OC(CO)C(O)C2O)c2ncnc(N)c12 (stereo unspecified)	/	/	/	/	7.9µM
ClCC[N+]12CC[N+](CCCl)(CC1)C2 (tested in a mixture with another compound)	.	/	.[11.4 µM]	/	?
CC(=NCc1cccnc1)c1c(O)n(-c2ccccc2)c(=O)[nH]c1=O	.	.	.	.	.

Screens deposited in PubChem by National Center for Advancing Translational Sciences (NCATS).
